Source: PubChem BioAssay (Tox21)
Results filed as inconclusive are left out. Active and inactive are the calls of the source. Unless noted, calls follow the shape of the dose curve; as a rule, active = well fitted curve in the direction sought with a large enough effect in the repeat runs; inconclusive = weak or mixed curves; inactive = no such curve, though single readings can be large; an effect the other way counts as inactive or inconclusive.

Assays:
[1] = qHTS assay for small molecule agonists of the p53 signaling pathway (AID 651631; calls by dose curve; also: nearly all actives have a fitted effect of over 15% in size)
How it was run: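 Stably transfected HCT-116 cells (beta-lactamase behind p53 response elements) get compounds after a 5 h settling period; 16 h later at 37 °C, FRET substrate is loaded and fluorescence read after 2 h.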

[2] = qHTS assay for small molecules that induce genotoxicity in human embryonic kidney cells expressing luciferase-tagged ATAD5 (AID 651632); also: nearly all actives have a fitted effect of over 15% in size
How it was run: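 Increased luciferase signal from ATAD5-tagged reporter cells indicates DNA-damage-driven ATAD5 induction. HEK293T cells are treated for 16 hr at 37C before detection with Amplite.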

[3] = qHTS assay for small molecule agonists of the p53 signaling pathway - cell viability (AID 651633; calls by dose curve;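 also: p53RE-bla HCT reporter cells with a stable beta-lactamase p53 reporter; series mostly up to about 83 µM; nearly all actives have a fitted effect of over 30% in size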)
How it was run: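 Viability counter-read: CellTiter-Glo luminescence (30 min, room temperature) in the same p53RE-bla plates. These plates had been exposed to compounds for 16 h at 37 C.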

[4] = qHTS assay for small molecules that induce genotoxicity in human embryonic kidney cells expressing luciferase-tagged ATAD5 - cell viability (AID 651634; calls by dose curve; also: nearly all actives have a fitted effect of over 25% in size)
How it was run: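 Cytotoxicity counterscreen in HEK293T cells bearing an ATAD5-luciferase reporter: live-cell protease activity measured by CellTiter-Fluor fluorescence after 15.5 hr compound exposure.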

[5] = qHTS assay for small molecule disruptors of the mitochondrial membrane potential - cell viability (AID 720634; calls by dose curve;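 also: human HepG2 liver cancer cells; series mostly up to about 83 µM; nearly all actives have a fitted effect of over 20% in size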)
How it was run: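 After overnight attachment at 37 C, HepG2 cells received compound or DMSO vehicle for 1 hr. Viability is then taken from ATP-driven luminescence following a 30 min room-temperature CellTiter-Glo step.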

[6] = qHTS assay for small molecule disruptors of the mitochondrial membrane potential (AID 720635)
How it was run: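 Mitochondrial membrane potential tracked with Mito-MPS dye, red aggregates (ex 540/em 590 nm) against green monomers (ex 490/em 535 nm). Compound treatment 1 hr at 37C, dye 30 min in HepG2.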

[7] = qHTS assay to test for compound auto fluorescence at 590 nm (red) in HepG2 cells (AID 720674)
How it was run: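 Red autofluorescence (Ex/Em 540/590 nm, Rose Bengal sodium equivalents) was measured in HepG2 cells, 2,000 per well in MEM plus 10% FBS, plated overnight at 37 C. Readings were taken 1 hr after adding 23 nL compound or DMSO, at 37 C and 5% CO2.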

[8] = qHTS assay to test for compound auto fluorescence at 535 nm (green) in HepG2 cells (AID 720675)
[9] = qHTS assay to test for compound auto fluorescence at 460 nm (blue) in HEK293 cells (AID 720678)
How it was run: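 HEK293 cells (2,000/well, medium with 10% dialyzed FBS) attached 4-5 hr, then exposed to compound overnight at 37C, 5% CO2. Blue fluorescence read at 405/460 nm, with triamterene as reference fluorophore.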

[10] = qHTS assay to test for compound auto fluorescence at 590 nm (red) in HEK293 cells (AID 720679)
How it was run: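 HEK293 cells (2,000/well, 10% dialyzed FBS) attached 4-5 hr, then dosed with compound or DMSO and incubated overnight at 37C, 5% CO2. Red fluorescence read at 540/590 nm, Rose Bengal sodium as reference fluorophore.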

[11] = qHTS assay to test for compound auto fluorescence at 535 nm (green) in HEK293 cells (AID 720680)
[12] = qHTS assay to test for compound auto fluorescence at 460 nm (blue) in HEK293 cell free culture (AID 720681)
How it was run: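 Blue fluorescence (Ex 405/Em 460 nm, triamterene-equivalent) was read immediately after pin transfer of compound or DMSO into medium (DMEM, 10% FBS) without cells.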

[13] = qHTS assay to test for compound auto fluorescence at 535 nm (green) in HEK293 cell free culture (AID 720682)
How it was run: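 Using fluorescein as calibrant, autofluorescence was quantified at 485/535 nm in cell-free DMEM containing 10% FBS after pintool addition of compound or vehicle.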

[14] = qHTS assay to test for compound auto fluorescence at 590 nm (red) in HEK293 cell free culture (AID 720683)
How it was run: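 Red-channel autofluorescence of compounds in culture medium (DMEM, 10% FBS), no cells, measured at 540/590 nm. Rose Bengal sodium is the reference fluorophore for equivalence.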

[15] = qHTS assay to test for compound auto fluorescence at 590 nm (red) in HepG2 cell free culture (AID 720684)
How it was run: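 Steps: dispense MEM/10% FBS medium, no cells; pin compound or DMSO vehicle; read red channel, Ex/Em 540/590 nm. Output given as Rose Bengal sodium equivalents.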

[16] = qHTS assay to test for compound auto fluorescence at 460 nm (blue) in HepG2 cell free culture (AID 720685)
How it was run: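 Compound (23 nL) or DMSO pinned into cell-free MEM with 10% FBS; blue fluorescence read at 405/460 nm excitation/emission, expressed as auto-fluorescence equivalency to triamterene.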

[17] = qHTS assay to test for compound auto fluorescence at 535 nm (green) in HepG2 cell free culture (AID 720686)
[18] = qHTS assay to test for compound auto fluorescence at 460 nm (blue) in HepG2 cells (AID 720687)
How it was run: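 Blue-channel autofluorescence (Ex/Em 405/460 nm, triamterene-equivalent) was measured after 1 hr compound exposure at 37 C, 5% CO2. Cells were HepG2, plated overnight at 37 C in MEM plus 10% FBS.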

[19] = molecular target: Glucocorticoid receptor (Homo sapiens) (UniProt P04150); assay: qHTS assay to identify small molecule agonists of the glucocorticoid receptor (GR) signaling pathway (AID 720691; active = well fitted activation curve with a large enough effect in the signal ratio in the repeat runs, not every such curve was filed as active; the % refers to the signal ratio)
How it was run: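 Agonist mode in a HeLa line carrying a GRE-controlled beta-lactamase reporter. Compounds act for 18 h at 37 C before a 2 h room-temperature FRET substrate step and fluorescence reading.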

[20] = molecular target: Glucocorticoid receptor (Homo sapiens) (UniProt P04150); assay: qHTS assay to identify small molecule antagonists of the glucocorticoid receptor (GR) signaling pathway (AID 720692; active = well fitted inhibition curve with a large enough effect in the signal ratio in the repeat runs, not every such curve was filed as active; the % refers to the signal ratio)
How it was run: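 Cells plated, rested 4 h at 37 C/5% CO2; compounds in DMSO pin-transferred; dexamethasone added to 5 nM final; 18 h at 37 C; B/G FRET substrate added, 2 h room temperature; fluorescence measured.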
% is scaled to controls: 0 for no effect and ±100 for the full control effect.

Sequence of Glucocorticoid receptor (Homo sapiens) (P04150 whole entry, looked up): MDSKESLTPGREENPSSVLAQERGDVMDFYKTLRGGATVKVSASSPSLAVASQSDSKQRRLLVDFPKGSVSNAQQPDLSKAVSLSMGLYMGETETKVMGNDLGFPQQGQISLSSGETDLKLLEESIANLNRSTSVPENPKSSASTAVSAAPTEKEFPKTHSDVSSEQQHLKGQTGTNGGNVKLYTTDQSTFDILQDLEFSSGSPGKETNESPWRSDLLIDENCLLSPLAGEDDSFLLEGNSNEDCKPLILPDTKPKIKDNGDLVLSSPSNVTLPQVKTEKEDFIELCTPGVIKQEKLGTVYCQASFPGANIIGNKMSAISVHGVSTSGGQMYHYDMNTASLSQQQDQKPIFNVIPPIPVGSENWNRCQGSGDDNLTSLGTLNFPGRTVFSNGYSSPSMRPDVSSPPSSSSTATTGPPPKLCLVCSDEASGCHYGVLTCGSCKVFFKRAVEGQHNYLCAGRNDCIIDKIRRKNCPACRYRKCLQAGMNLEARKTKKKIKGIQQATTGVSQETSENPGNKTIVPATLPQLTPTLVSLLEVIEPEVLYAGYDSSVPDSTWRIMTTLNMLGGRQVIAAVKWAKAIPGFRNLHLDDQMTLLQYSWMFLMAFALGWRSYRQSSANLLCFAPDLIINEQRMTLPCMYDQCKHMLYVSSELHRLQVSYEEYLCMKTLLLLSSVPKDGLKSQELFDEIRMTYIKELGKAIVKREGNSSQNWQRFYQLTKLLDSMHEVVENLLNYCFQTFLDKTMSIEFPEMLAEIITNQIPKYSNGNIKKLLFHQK

Cc1cc(C(C)(C)C)c(O)c(C)c1CC1=NCCN1
inactive: outcome [1] | Potency [2] | outcome [3] | Potency [4] | outcome [5] | Potency [6] | outcome [7] | outcome [8] | outcome [9] | outcome [10] | outcome [11] | outcome [12] | outcome [13] | outcome [14] | outcome [15] | outcome [16] | outcome [17] | outcome [18] | Potency [19] | outcome [20]

O=C1CCCC(=O)O1
inactive: outcome [1] | Potency [2] | outcome [3] | Potency [4] | outcome [5] | Potency [6] | outcome [7] | outcome [8] | outcome [10] | outcome [11] | outcome [12] | outcome [13] | outcome [14] | outcome [15] | outcome [16] | outcome [17] | outcome [18]

CC(=O)NCc1c(I)c(NC(C)=O)c(I)c(C(=O)O)c1I
inactive: outcome [1] | Potency [2] | outcome [3] | Potency [4] | outcome [5] | Potency [6] | outcome [7] | outcome [8] | outcome [9] | outcome [10] | outcome [11] | outcome [12] | outcome [13] | outcome [14] | outcome [15] | outcome [16] | outcome [17] | outcome [18]

CC(=O)OC(C)OC(=O)C(C)c1ccc(-c2ccccc2)c(F)c1 (configuration not stated)
inactive: outcome [1] | Potency [2] | outcome [3] | Potency [4] | outcome [5] | Potency [6] | outcome [7] | outcome [8] | outcome [9] | outcome [10] | outcome [11] | outcome [12] | outcome [13] | outcome [14] | outcome [15] | outcome [16] | outcome [17] | outcome [18] | Potency [19] | outcome [20]

CN1C(C)(C)CCCC1(C)C
inactive: outcome [1] | Potency [2] | outcome [3] | Potency [4] | outcome [5] | Potency [6] | outcome [7] | outcome [8] | outcome [9] | outcome [10] | outcome [11] | outcome [12] | outcome [13] | outcome [14] | outcome [15] | outcome [16] | outcome [17] | outcome [18] | Potency [19]

FC(F)(F)c1ccccc1-n1ccnc1
inactive: outcome [1] | Potency [2] | outcome [3] | Potency [4] | outcome [5] | Potency [6] | outcome [7] | outcome [8] | outcome [9] | outcome [10] | outcome [11] | outcome [12] | outcome [13] | outcome [14] | outcome [15] | outcome [16] | outcome [17] | outcome [18] | Potency [19]

CC(C)=O
inactive: outcome [1] | Potency [2] | outcome [3] | Potency [4] | outcome [5] | Potency [6] | outcome [7] | outcome [8] | outcome [9] | outcome [10] | outcome [11] | outcome [12] | outcome [13] | outcome [15] | outcome [16] | outcome [17] | outcome [18]

CN1CCN(CC(=O)N2c3ccccc3C(=O)Nc3cccnc32)CC1
inactive: outcome [1] | Potency [2] | outcome [3] | Potency [4] | outcome [5] | Potency [6] | outcome [7] | outcome [8] | outcome [9] | outcome [10] | outcome [11] | outcome [12] | outcome [13] | outcome [14] | outcome [15] | outcome [16] | outcome [17] | outcome [18] | Potency [19]

Cc1ccsc1/C=C/C1=NCCCN1C
inactive: outcome [1] | Potency [2] | outcome [3] | Potency [4] | outcome [5] | Potency [6] | fluorescence, relative to Rose Bengal [7] 0.162% [at 18.6 µM] | fluorescence, % of fluorescein control [8] 0.0988% [at 18.6 µM] | fluorescence, % of triamterene [9] -0.421% [at 18.6 µM] | fluorescence, % of fluorescent control [10] -1.08% [at 18.6 µM] | fluorescence, % of fluorescein [11] 0.007% [at 18.6 µM] | fluorescence, % of fluorescent control [12] -0.0198% [at 18.6 µM] | activity change [13] 0.0151% [at 18.6 µM] | fluorescence, % of fluorescent control [14] -0.0392% [at 18.6 µM] | fluorescence, % of Rose Bengal [15] -0.469% [at 18.6 µM] | fluorescence, % of fluorescent control [16] -0.0937% [at 18.6 µM] | fluorescence, % of fluorescein control [17] -0.205% [at 18.6 µM] | fluorescence, % of fluorescent control [18] 0.164% [at 18.6 µM] | Potency [19] | outcome [20]

COc1ccc(S(=O)(=O)N2c3ccc(Cl)cc3[C@@](O)(c3ccccc3Cl)[C@H]2C(=O)N2CCC[C@@H]2C(N)=O)cc1OC
inactive: outcome [1] | Potency [2] | outcome [3] | Potency [4] | outcome [5] | Potency [6] | outcome [7] | outcome [8] | outcome [9] | outcome [10] | outcome [11] | outcome [12] | outcome [13] | outcome [14] | outcome [15] | outcome [16] | outcome [17] | outcome [18] | Potency [19]

O=C(NCCN1CCOCC1)c1ccc(Cl)cc1
inactive: outcome [1] | Potency [2] | outcome [3] | Potency [4] | outcome [5] | Potency [6] | outcome [7] | outcome [8] | outcome [9] | outcome [10] | outcome [11] | outcome [12] | outcome [13] | outcome [14] | outcome [16] | outcome [17] | outcome [18]

NS(=O)(=O)c1ccc(NC(=O)CCC(=O)O)cc1
inactive: outcome [1] | Potency [2] | outcome [3] | Potency [4] | outcome [5] | Potency [6] | outcome [7] | outcome [8] | outcome [9] | outcome [10] | outcome [11] | outcome [12] | outcome [13] | outcome [16] | outcome [17] | outcome [18] | Potency [19]
